Measurements: PubChem BioAssay (NCI)
This is part of a sample that, as a whole, favours compounds with a hit. Of some 83,000 tested, about 20% had one in any assay.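 Results are percent growth after 48 hours of single-concentration exposure. 100 means growth as in untreated cells, lower positive values show inhibition; negative values down to -100 show cell death.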 Calls of active or inactive are those of the source. Rule for the calls: active = growth percent below 10; inactive = the rest.

How the values were obtained:
Assay in all cases: NCI-60 one-dose screen, 48 h (100 = growth as untreated, 0 = no growth, -100 = all killed)
Settings in all cases: 10 µM
NCI-H23 lung = tested on: NCI-H23 lung
NCI-H226 lung = tested on: NCI-H226 lung
NCI-H322M lung = tested on: NCI-H322M lung
NCI-H460 lung = tested on: NCI-H460 lung
NCI-H522 lung = tested on: NCI-H522 lung
786-0 renal = tested on: 786-0 renal
COLO 205 colon = tested on: COLO 205 colon
DU-145 prostate = tested on: DU-145 prostate
K-562 leukemia = tested on: K-562 leukemia
MALME-3M melanoma = tested on: MALME-3M melanoma
RXF 393 renal = tested on: RXF 393 renal
SF-268 CNS = tested on: SF-268 CNS
SF-295 CNS = tested on: SF-295 CNS
SF-539 CNS = tested on: SF-539 CNS
UACC-257 melanoma = tested on: UACC-257 melanoma
M14 melanoma = tested on: M14 melanoma
A549/ATCC NSCLC = tested on: A549/ATCC NSCLC
MDA-MB-231 breast = tested on: MDA-MB-231 breast
HOP-62 NSCLC = tested on: HOP-62 NSCLC
HOP-92 NSCLC = tested on: HOP-92 NSCLC

Measured: growth

CC(=O)Nc1cc2c(cc1Cl)Cc1cc(Cl)ccc1-2
inactive: NCI-H23 lung 77.1% | NCI-H226 lung 83% | NCI-H322M lung 96% | NCI-H460 lung 95.9% | NCI-H522 lung 79.6% | 786-0 renal 112% | COLO 205 colon 105% | DU-145 prostate 106% | K-562 leukemia 108% | MALME-3M melanoma 113% | RXF 393 renal 98.7% | SF-268 CNS 88.4% | SF-295 CNS 109% | SF-539 CNS 88.1% | UACC-257 melanoma 88.9% | M14 melanoma 106%

CSc1ccc(-c2cc(-c3ccc(NC(=O)CCCN4CCCC4)cc3)nc(-c3ccc(NC(=O)CCCN4CCCC4)cc3)c2)cc1
inactive: NCI-H23 lung 92.8% | NCI-H226 lung 81.9% | NCI-H322M lung 94.8% | NCI-H460 lung 32.1% | NCI-H522 lung 62.5% | A549/ATCC NSCLC 46.2% | 786-0 renal 80.7% | COLO 205 colon 82.6% | DU-145 prostate 104% | MALME-3M melanoma 88.4% | RXF 393 renal 51.1% | SF-268 CNS 48.6% | SF-539 CNS 75.7% | UACC-257 melanoma 95.3% | M14 melanoma 88.4%
active: K-562 leukemia -36.4% | MDA-MB-231 breast -4.05%

COc1cc2nc(SCC(=O)Nc3cc(OC)c(OC)c(OC)c3)n(Cc3ccccc3)c(=O)c2cc1OC
active: 786-0 renal -6.9% | SF-539 CNS 6.77%
inactive: NCI-H23 lung 69.6% | NCI-H226 lung 45.9% | NCI-H322M lung 65.2% | NCI-H460 lung 68.7% | A549/ATCC NSCLC 28.1% | COLO 205 colon 96.2% | DU-145 prostate 54.6% | MALME-3M melanoma 45.6% | MDA-MB-231 breast 41% | RXF 393 renal 36.7% | SF-268 CNS 39.5% | SF-295 CNS 45.8% | UACC-257 melanoma 20.6% | M14 melanoma 39.3%

c1ccc(CCCCc2ccc3ccccc3n2)cc1
inactive: NCI-H23 lung 102% | NCI-H226 lung 94.8% | NCI-H322M lung 99.7% | NCI-H460 lung 105% | NCI-H522 lung 75.3% | A549/ATCC NSCLC 98.5% | 786-0 renal 102% | DU-145 prostate 111% | K-562 leukemia 102% | MALME-3M melanoma 98.2% | MDA-MB-231 breast 106% | SF-268 CNS 99% | SF-295 CNS 106% | SF-539 CNS 101% | UACC-257 melanoma 103% | M14 melanoma 98.1%

O=C(NCCNC(=O)c1ccc(F)cc1)Nc1ccc(-n2cc(-c3ccncc3)c(-c3ccc(Cl)c(O)c3)n2)cc1
active: NCI-H23 lung 6.86% | NCI-H460 lung -0.482% | HOP-92 NSCLC -19% | NCI-H522 lung -29.2% | 786-0 renal -11.1% | COLO 205 colon -80.8% | DU-145 prostate 2.26% | K-562 leukemia 6.23% | MALME-3M melanoma 3.35% | MDA-MB-231 breast -29.1% | RXF 393 renal 3.36% | SF-268 CNS 5.76% | SF-295 CNS -59.1% | SF-539 CNS -37.7%
inactive: NCI-H226 lung 24.2% | HOP-62 NSCLC 22.9% | A549/ATCC NSCLC 12.4% | UACC-257 melanoma 24.1%

O=C(O)c1cn(C2CC2)c2cc(N3CCN(C(=O)c4cc(-c5ccc(Cl)cc5)nc5ccccc45)CC3)c(F)cc2c1=O
inactive: NCI-H23 lung 82.2% | NCI-H226 lung 92.3% | HOP-62 NSCLC 82.1% | NCI-H460 lung 96.1% | HOP-92 NSCLC 90.1% | NCI-H522 lung 86.4% | A549/ATCC NSCLC 94.4% | 786-0 renal 88.3% | COLO 205 colon 110% | DU-145 prostate 105% | K-562 leukemia 83.7% | MALME-3M melanoma 107% | MDA-MB-231 breast 76.3% | RXF 393 renal 73.6% | SF-268 CNS 89% | SF-295 CNS 91.3% | SF-539 CNS 93.8% | UACC-257 melanoma 107%

Oc1ccc(/C=N/N=C2c3ccccc3-c3ccccc32)c(O)c1
inactive: NCI-H23 lung 70.2% | NCI-H226 lung 60.5% | HOP-62 NSCLC 82.3% | NCI-H460 lung 83.2% | HOP-92 NSCLC 79.5% | NCI-H522 lung 74.5% | A549/ATCC NSCLC 54.8% | 786-0 renal 80.4% | COLO 205 colon 88% | DU-145 prostate 90% | K-562 leukemia 64.8% | MALME-3M melanoma 105% | MDA-MB-231 breast 48.3% | RXF 393 renal 49.6% | SF-268 CNS 83.1% | SF-295 CNS 101% | SF-539 CNS 89.1% | UACC-257 melanoma 84.7%

O=C(CCl)Nc1ccc(Cc2ccc(NC(=O)CCl)cc2)cc1
active: NCI-H23 lung -10.4% | NCI-H226 lung -16.2% | NCI-H460 lung -29.3% | NCI-H522 lung -81% | 786-0 renal -20.2% | COLO 205 colon -56.1% | K-562 leukemia 0.772% | MALME-3M melanoma -67.5% | MDA-MB-231 breast -15.8% | RXF 393 renal -50.7% | SF-539 CNS -87.7%
inactive: HOP-62 NSCLC 33.2% | HOP-92 NSCLC 46.3% | A549/ATCC NSCLC 25.3% | DU-145 prostate 32.3% | SF-268 CNS 10.1% | SF-295 CNS 70.1% | UACC-257 melanoma 16.3%
